Results filed as inconclusive are left out. The source made the active and inactive calls. Calls follow the shape of the dose curve; as a rule, active = well fitted curve in the direction sought with a large enough effect; inconclusive = small, poorly fitted or top-dose-only effect, or another doubt; inactive = no such curve, though single readings can be large; an effect the other way counts as inactive or inconclusive.
Legend:
[1] = molecular target: Thioredoxin reductase 1, cytoplasmic (Rattus norvegicus) (UniProt O89049); assay: qHTS Assay for Inhibitors of Mammalian Selenoprotein Thioredoxin Reductase 1 (TrxR1) (AID 488773); conditions: purified TrxR1 enzyme activity; Potency: inhibition; series mostly up to 57.1 µM;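 also: drop in NADPH fluorescence over an 8 min run after selenite addition; nearly all actives have a fitted effect of over 40% in size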
Sequence of Thioredoxin reductase 1, cytoplasmic (Rattus norvegicus) (O89049 whole entry, looked up): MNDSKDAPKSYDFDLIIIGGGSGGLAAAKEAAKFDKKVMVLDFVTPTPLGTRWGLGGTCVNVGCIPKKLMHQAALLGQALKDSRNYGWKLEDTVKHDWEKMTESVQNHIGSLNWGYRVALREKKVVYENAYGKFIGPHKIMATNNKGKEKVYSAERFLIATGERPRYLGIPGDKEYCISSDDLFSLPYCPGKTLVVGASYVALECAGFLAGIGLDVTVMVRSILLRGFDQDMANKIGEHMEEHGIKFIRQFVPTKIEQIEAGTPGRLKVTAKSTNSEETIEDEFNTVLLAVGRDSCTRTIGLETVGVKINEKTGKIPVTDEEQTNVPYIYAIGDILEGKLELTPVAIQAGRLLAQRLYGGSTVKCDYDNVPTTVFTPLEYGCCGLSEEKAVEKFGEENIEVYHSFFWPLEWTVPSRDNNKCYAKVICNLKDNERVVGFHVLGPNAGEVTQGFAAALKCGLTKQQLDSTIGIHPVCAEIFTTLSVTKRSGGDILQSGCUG
Summary of the method: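 Steps: enzyme (90 nM) plus NADPH (400 uM final), 5 min at ~22 deg C; compound added, 15 min; selenite (400 uM final) added; fluorescence followed for 8 min. Concentration-response curves derived from the normalized delta values.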

[2] = molecular target: Flap endonuclease 1 (Homo sapiens) (UniProt P39748); assay: qHTS Validation Assay for the Inhibitors of Human Flap endonuclease 1 (FEN1) (AID 488816); conditions: FEN1 nuclease activity, fluorogenic DNA substrate; series mostly up to 57.1 µM; also: potency is read from the fitted curve at half-maximal effect
Sequence of Flap endonuclease 1 (Homo sapiens) (P39748 whole entry, looked up): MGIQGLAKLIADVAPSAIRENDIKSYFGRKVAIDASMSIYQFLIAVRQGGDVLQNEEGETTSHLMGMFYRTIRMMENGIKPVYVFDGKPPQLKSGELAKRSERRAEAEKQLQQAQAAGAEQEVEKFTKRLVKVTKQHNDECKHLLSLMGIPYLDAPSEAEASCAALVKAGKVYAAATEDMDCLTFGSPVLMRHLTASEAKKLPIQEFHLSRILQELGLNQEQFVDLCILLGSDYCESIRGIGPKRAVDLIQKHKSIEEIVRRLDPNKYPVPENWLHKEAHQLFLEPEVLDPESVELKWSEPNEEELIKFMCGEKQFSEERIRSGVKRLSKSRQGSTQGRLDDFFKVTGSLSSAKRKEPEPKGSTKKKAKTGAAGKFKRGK
Summary of the method: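 Readings taken at 0 and 15 min after starting the reaction with 50 nM (final) substrate supplied the signal. Compounds had first sat with 10 nM FEN1 reagent for 15 min at room temperature. Values come from Hill-equation concentration-response fits.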

[3] = molecular target: Chromobox protein homolog 1 (Homo sapiens) (UniProt P83916); assay: qHTS Validation Assay for Inhibitors of HP1-beta Chromodomain Interactions with Methylated Histone Tails (AID 488953); conditions: HP1-beta chromodomain / methylated histone peptide binding assay; series mostly up to 114 µM; also: nearly all actives have a fitted effect of over 50% in size; also: potency is read from the fitted curve at half-maximal effect
Sequence of Chromobox protein homolog 1 (Homo sapiens) (P83916 whole entry, looked up): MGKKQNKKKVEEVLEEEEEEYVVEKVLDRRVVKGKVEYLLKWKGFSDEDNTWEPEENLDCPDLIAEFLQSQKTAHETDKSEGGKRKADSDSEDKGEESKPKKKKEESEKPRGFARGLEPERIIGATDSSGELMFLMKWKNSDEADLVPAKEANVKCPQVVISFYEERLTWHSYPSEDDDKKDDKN
Summary of the method: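 Measured as loss of AlphaScreen luminescence from streptavidin donor and nickel acceptor beads (10 ug/mL final) bridging HP1-beta and biotin-H3(1-18)K9me3, each 50 nM. Compounds met the preassembled complex for 30 min at RT.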

[4] = molecular target: Methanococcus maripaludis chaperonin (MmCpn) (UniProt Q6LX38); assay: High-Throughput Screening for Modulators of Cytosolic Chaperonin Activity: MmCpn Primary Screen (AID 488978); conditions: Purified MmCpn ATPase activity, ADP HTRF detection, 10 min; series mostly up to 76.9 µM;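 also: 50 nM MmCpn enzyme hydrolysing 30 µM ATP at 37 °C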
Sequence of Methanococcus maripaludis chaperonin (MmCpn) (Q6LX38 1-543): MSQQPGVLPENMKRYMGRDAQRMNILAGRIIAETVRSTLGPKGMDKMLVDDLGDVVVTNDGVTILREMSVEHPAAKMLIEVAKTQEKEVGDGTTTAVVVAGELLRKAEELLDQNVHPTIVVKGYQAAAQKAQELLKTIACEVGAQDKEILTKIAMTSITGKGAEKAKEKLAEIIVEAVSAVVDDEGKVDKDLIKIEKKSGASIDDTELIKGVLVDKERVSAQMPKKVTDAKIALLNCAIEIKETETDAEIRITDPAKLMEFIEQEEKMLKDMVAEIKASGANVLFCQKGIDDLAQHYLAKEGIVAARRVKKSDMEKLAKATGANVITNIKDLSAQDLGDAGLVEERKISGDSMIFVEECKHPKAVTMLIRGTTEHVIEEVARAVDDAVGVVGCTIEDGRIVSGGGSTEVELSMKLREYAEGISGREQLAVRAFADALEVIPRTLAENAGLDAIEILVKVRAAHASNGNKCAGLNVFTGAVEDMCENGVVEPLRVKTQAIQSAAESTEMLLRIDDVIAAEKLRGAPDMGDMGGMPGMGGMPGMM
Summary of the method: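 Measures ATPase turnover of the M. maripaludis chaperonin (50 nM final) against 30 uM ATP over 10 min at 37C, with compound added 5 min beforehand at room temperature. ADP is quantified by HTRF immunodetection.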

[5] = molecular target: Thyrotropin receptor (Homo sapiens) (UniProt P16473); assay: qHTS Assay for Antagonists of the Thyroid Stimulating Hormone Receptor (AID 488980); conditions: TSHR-expressing cells, cAMP antagonist read-out; series mostly up to 57.5 µM
Sequence of Thyrotropin receptor (Homo sapiens) (P16473 whole entry, looked up): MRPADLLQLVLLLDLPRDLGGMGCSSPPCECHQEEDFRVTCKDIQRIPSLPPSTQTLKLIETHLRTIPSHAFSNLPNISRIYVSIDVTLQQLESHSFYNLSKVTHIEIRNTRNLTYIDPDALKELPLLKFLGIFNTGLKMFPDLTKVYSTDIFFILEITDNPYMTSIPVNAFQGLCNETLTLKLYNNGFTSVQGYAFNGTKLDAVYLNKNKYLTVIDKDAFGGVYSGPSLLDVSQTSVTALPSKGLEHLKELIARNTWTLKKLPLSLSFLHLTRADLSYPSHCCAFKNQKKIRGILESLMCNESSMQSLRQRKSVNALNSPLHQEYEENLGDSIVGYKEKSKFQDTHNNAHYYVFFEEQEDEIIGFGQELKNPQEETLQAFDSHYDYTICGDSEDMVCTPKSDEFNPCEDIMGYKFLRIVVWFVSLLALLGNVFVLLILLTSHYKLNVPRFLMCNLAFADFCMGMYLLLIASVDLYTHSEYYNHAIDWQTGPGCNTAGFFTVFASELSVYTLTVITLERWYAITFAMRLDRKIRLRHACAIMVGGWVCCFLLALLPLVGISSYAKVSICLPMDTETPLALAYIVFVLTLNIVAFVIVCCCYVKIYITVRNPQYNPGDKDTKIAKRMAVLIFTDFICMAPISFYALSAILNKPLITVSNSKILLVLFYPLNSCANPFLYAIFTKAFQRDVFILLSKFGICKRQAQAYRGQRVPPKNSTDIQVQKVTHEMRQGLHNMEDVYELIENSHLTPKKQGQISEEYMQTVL
Summary of the method: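 Cells expressing human TSHR (HEK293) are dispensed in HBSS/HEPES containing 70 uM RO 20-1724, compound is added, then TSH at EC80 (4 nM final). Antibody in lysis buffer follows, 30 minutes at room temperature before HTRF detection.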

[6] = molecular target: D(1A) dopamine receptor (Homo sapiens) (UniProt P21728); assay: HTS Assay for Allosteric Agonists of the Human D1 Dopamine Receptor: Primary Screen for Agonists (AID 488981); conditions: Inducible HEK293 T-REx D1 cells, calcium-flux fluorescence, 180 s kinetic; series mostly up to 41.8 µM; also: potency is read from the fitted curve at half-maximal effect
Sequence of D(1A) dopamine receptor (Homo sapiens) (P21728 whole entry, looked up): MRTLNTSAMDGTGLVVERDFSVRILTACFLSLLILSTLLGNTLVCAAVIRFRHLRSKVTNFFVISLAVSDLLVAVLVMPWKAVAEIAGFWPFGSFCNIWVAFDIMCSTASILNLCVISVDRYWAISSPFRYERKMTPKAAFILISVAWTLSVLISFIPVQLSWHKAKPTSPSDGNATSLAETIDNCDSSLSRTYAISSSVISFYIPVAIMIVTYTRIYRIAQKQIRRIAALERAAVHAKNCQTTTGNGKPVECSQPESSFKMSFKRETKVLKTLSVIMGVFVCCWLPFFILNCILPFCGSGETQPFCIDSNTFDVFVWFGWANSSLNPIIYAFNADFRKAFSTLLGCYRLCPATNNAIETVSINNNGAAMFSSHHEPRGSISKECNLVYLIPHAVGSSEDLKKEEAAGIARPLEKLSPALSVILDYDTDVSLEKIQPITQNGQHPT
Summary of the method: (§1)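 Calcium flux in an inducible, force-coupled HEK293 Trex D1 line (overnight at 30 C): agonist mode is the 180 s kinetic read after compound; potentiator mode is the following 180 s read after dopamine at EC20.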

[7] = molecular target: D(1A) dopamine receptor (Homo sapiens) (UniProt P21728); assay: HTS Assay for Allosteric Agonists of the Human D1 Dopamine Receptor: Primary Screen for Potentiators (AID 488982); conditions: HEK293 T-REx D1 inducible cells, calcium flux, kinetic fluorescence; series mostly up to 8.37 µM; also: potency is read from the fitted curve at half-maximal effect
Summary of the method: as §1

[8] = molecular target: D(1A) dopamine receptor (Homo sapiens) (UniProt P21728); assay: HTS Assay for Allosteric Agonists of the Human D1 Dopamine Receptor: Primary Screen for Antagonists (AID 488983); conditions: D1 receptor cell assay, antagonist mode, qHTS titration; series mostly up to 41.8 µM;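 also: calcium flux response to an EC80 dopamine challenge measured with no-wash dye; nearly all actives have a fitted effect of over 65% in size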; also: potency is read from the fitted curve at half-maximal effect
Summary of the method: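 Screening of inducible HEK293 T-REx D1 cells: compound first, EC80 dopamine 180 s later, each phase read kinetically for calcium over 180 s.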

[9] = molecular target: Transient receptor potential cation channel subfamily V member 1 (Homo sapiens) (UniProt Q8NER1); assay: HTS Assay for Compounds that Act as Enhancers of the Vanilloid Receptor 1 (AID 488979); conditions: TRPV1-expressing cells, enhancer of channel activity, stimulated with capsaicin at EC20; series mostly up to 41.7 µM
Sequence of Transient receptor potential cation channel subfamily V member 1 (Homo sapiens) (Q8NER1 whole entry, looked up): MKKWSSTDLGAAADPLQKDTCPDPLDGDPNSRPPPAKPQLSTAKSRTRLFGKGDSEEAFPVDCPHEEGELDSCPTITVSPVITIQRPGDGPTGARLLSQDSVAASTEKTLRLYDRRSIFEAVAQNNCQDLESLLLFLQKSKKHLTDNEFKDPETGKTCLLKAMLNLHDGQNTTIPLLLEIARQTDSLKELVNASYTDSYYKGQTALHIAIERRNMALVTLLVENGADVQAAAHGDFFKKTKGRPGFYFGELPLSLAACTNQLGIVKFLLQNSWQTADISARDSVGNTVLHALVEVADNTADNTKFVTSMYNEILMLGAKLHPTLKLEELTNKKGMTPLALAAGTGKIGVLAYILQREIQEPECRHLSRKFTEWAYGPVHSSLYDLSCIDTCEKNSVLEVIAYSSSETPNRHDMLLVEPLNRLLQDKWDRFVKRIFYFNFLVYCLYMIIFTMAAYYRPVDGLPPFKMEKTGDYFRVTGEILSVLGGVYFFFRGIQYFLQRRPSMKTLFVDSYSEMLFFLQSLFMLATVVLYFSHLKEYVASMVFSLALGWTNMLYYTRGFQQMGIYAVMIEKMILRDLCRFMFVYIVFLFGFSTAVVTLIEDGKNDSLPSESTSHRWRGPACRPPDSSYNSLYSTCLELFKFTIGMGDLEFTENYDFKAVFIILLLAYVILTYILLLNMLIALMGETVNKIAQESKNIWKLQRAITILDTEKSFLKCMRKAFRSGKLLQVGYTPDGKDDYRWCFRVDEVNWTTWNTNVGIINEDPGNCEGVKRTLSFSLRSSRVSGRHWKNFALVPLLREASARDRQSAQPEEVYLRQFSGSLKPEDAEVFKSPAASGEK
Summary of the method: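 Calcium influx kinetics via Fluo-8 (480/520 nm) in TRPV1-expressing cells, 2000/well cultured overnight at 35.5C. Compound-alone read 3 min (agonist phase), followed by EC20 capsaicin challenge for 2 min (enhancer phase).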

[10] = molecular target: M-phase phosphoprotein 8 (Homo sapiens) (UniProt Q99549); assay: qHTS Validation Assay for Inhibitors for MPP8 Chromodomain Interactions with Methylated Histone Tails (AID 488949); conditions: AlphaScreen MPP8 binding to H3K9me3 peptide; series mostly up to 57.1 µM; also: nearly all actives have a fitted effect of over 55% in size; also: potency is read from the fitted curve at half-maximal effect
Sequence of M-phase phosphoprotein 8 (Homo sapiens) (Q99549 whole entry, looked up): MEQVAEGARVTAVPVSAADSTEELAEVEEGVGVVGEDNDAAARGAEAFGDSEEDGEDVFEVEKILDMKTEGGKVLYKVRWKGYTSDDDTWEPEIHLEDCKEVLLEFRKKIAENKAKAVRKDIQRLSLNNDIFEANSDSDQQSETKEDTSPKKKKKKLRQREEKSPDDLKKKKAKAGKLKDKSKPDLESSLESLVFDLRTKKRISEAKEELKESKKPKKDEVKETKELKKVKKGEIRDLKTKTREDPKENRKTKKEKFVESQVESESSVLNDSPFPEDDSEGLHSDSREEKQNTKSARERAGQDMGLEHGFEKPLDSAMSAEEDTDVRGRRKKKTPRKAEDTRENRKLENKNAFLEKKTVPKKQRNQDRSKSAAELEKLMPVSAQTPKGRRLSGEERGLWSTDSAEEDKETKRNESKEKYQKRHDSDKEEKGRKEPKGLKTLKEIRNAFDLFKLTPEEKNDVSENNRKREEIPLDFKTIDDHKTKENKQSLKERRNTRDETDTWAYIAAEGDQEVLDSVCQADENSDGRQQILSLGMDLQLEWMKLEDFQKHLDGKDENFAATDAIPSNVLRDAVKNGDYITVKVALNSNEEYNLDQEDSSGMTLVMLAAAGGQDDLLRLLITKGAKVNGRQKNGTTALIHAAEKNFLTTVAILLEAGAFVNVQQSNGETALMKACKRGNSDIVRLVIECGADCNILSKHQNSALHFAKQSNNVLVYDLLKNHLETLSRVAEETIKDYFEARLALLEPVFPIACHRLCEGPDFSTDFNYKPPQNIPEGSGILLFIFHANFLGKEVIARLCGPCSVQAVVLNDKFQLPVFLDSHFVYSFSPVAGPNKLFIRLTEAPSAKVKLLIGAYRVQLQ
Summary of the method: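 Disruption of the preformed MPP8–trimethyl-H3K9 peptide complex (both 50 nM, 30 min, RT) is measured after 30 min compound exposure, using AlphaScreen proximity beads; aurintricarboxylic acid titration serves as plate control.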

Measured: Potency

CN=C(NC#N)NCCSCc1nc[nH]c1C
not listed: [9] | [10]
inactive: all other assays above

COC(=O)C1=C(C)NC(C)=C(C(=O)OCCN(C)Cc2ccccc2)C1c1cccc([N+](=O)[O-])c1 (stereo not given)
active: [8] 7.08 µM
not listed: [2] | [3] | [10]
inactive: all other assays above

CCn1nc(C(=O)O)c(=O)c2cc3c(cc21)OCO3
not listed: [1] | [2] | [4]
inactive: all other assays above

CCNC(=O)N1CCN(CCCC(c2ccc(F)cc2)c2ccc(F)cc2)CC1
inactive: [1] | [10] | [4] | [5] | [7]
active: [6] 15.8 µM

C[C@]12C=CC(=O)C=C1CC[C@H]1[C@@H]3C[C@@H](O)[C@](O)(C(=O)CO)[C@@]3(C)C[C@H](O)[C@@]12F
not listed: [1] | [4] | [9]
inactive: all other assays above

CN(C)[C@@H]1C(=O)C(C(N)=O)=C(O)[C@@]2(O)C(=O)C3=C(O)c4c(O)ccc(Cl)c4[C@@H](O)[C@H]3C[C@@H]12
inactive: [4] | [6] | [7] | [8]
active: [2] 29.9 µM

CCOC(=O)C1=C(C)NC(C)=C(C(=O)OC)C1c1cccc(Cl)c1Cl (stereo not given)
not listed: [2]
inactive: all other assays above

CC(=O)OCC1=C(C(=O)O)N2C(=O)[C@@H](NC(=O)Cc3cccs3)[C@H]2SC1
inactive: [10] | [3] | [5] | [6] | [7] | [8]

O=C(CCCN1CCC(O)(c2cccc(C(F)(F)F)c2)CC1)c1ccc(F)cc1
not listed: [2] | [6] | [8]
inactive: all other assays above

C[N+](C)(C)CCCCCCCCCC[N+](C)(C)C
not listed: [2]
inactive: all other assays above

CNCCCN1c2ccccc2CCc2ccccc21
inactive: [1] | [4] | [5] | [6] | [7]

CC1=C(C)C(=O)C(CCCCC#CCCCC#CCO)=C(C)C1=O
active: [10] 31.6 µM | [3] 31.6 µM
not listed: [1]
inactive: all other assays above

C[C@H](CS)C(=O)N1CCC[C@H]1C(=O)O
inactive: [10] | [4] | [5] | [6] | [7] | [8]

COc1cc(Cc2cnc(N)nc2N)cc(OC)c1OC
not listed: [2] | [3] | [10]
inactive: all other assays above

CC(N=C(NC#N)Nc1ccncc1)C(C)(C)C (stereo not given)
not listed: [2] | [4]
inactive: all other assays above

CN(C)CCCN1c2ccccc2Sc2ccc(C(F)(F)F)cc21
active: [8] 1.26 µM
not listed: [2] | [3] | [9]
inactive: all other assays above

CCN(CC)CC(=O)Nc1c(C)cccc1C
not listed: [4] | [9] | [10]
inactive: all other assays above

NCCCNCCSP(=O)(O)O
not listed: [2]
inactive: all other assays above

CC(C)NCC(O)c1cc(O)cc(O)c1 (stereo not given)
not listed: [2] | [9]
inactive: all other assays above

CC(=O)[C@]1(O)Cc2c(O)c3c(c(O)c2[C@@H](O[C@H]2C[C@H](N)[C@H](O)[C@H](C)O2)C1)C(=O)c1ccccc1C3=O
active: [2] 26.7 µM | [10] 28.2 µM | [3] 39.8 µM | [6] 11.2 µM | [7] 2.91 µM
inactive: [4] | [5]

CN/C(=C\[N+](=O)[O-])NCCSCc1ccc(CN(C)C)o1
inactive: [1] | [4] | [5] | [6] | [7] | [8]
